# For some assays here: Potency and affinity values are given separately. Active and inactive are the calls of the source.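 Rule for the calls, unless noted: active = compound raising the membrane signal above positive-control mean plus 3 SD in both repeats, and a primary screen hit; inactive = the rest.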
# Legend:
# [1] = system: TRPC4 beta (transient receptor potential cation channel C4), mouse; experiment: TRPC4 cation channel opening, retest – cell-based, Fluo4 calcium, HEK293 TRPC4beta/mu-opioid, duplicates, 10 µM, confirmation (AID 2426;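 active = fluorescence ratio normalized to control raised more than 50% in primary screen plus both repeat runs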;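 for activation: percent rise of integrated ratio over buffer wells lacking compound which define 0%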); settings: Fluo4 calcium fluorescence, at 10 µM; hits give high values
# [2] = system: transient receptor potential cation channel C4 beta (TRPC4), mouse; experiment: TRPC4 cation channel opening, second retest – cell-based, second round, Fluo4, HEK293 TRPC4beta/mu-opioid, 1 µM, confirmation (AID 2461;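 active = primary screen active and over 50% activation in each of two duplicate runs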); settings: Fluo4 calcium fluorescence, at 1 µM; hits give high values
# [3] = system: TRPC4 (transient receptor potential cation channel C4 beta), mouse; experiment: potentiation of DAMGO EC20 TRPC4 response – cell-based, second round, Fluo-4, HEK293 TRPC4beta/mu-opioid, 1 µM, confirmation (AID 2554;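 active = primary screen hit whose fluorescence ratio, in both repeats, exceeds the weak agonist control mean by 3 SD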); settings: DAMGO EC20, Fluo-4 calcium flux, at 1 µM; hits give high values
# [4] = system: TRPC4 beta (transient receptor potential cation channel C4), mouse; experiment: potentiation of DAMGO EC20 TRPC4 response – cell-based, Fluo-4, HEK293 TRPC4beta/mu-opioid, confirmation (AID 2555;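 active = primary screen hit whose calcium fluorescence ratio, in both repeats, exceeds the weak agonist control mean by 3 SD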); settings: DAMGO EC20, Fluo-4 calcium flux, at 10 µM; hits give high values
# [5] = biological target: Short transient receptor potential channel 4 (Mus musculus) (UniProt Q9QUQ5); experiment: blockers of DAMGO-evoked TRPC4 calcium flux – cell-based, Fluo4, HEK293 TRPC4beta/mu-opioid, confirmation (AID 2636;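 active = calcium signal cut by more than 3 SD below the full-agonist control yet still positive, in both repeats and the earlier primary screen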); settings: at 10 µM; hits give high values
# Sequence of Short transient receptor potential channel 4 (Mus musculus) (Q9QUQ5 whole entry, looked up): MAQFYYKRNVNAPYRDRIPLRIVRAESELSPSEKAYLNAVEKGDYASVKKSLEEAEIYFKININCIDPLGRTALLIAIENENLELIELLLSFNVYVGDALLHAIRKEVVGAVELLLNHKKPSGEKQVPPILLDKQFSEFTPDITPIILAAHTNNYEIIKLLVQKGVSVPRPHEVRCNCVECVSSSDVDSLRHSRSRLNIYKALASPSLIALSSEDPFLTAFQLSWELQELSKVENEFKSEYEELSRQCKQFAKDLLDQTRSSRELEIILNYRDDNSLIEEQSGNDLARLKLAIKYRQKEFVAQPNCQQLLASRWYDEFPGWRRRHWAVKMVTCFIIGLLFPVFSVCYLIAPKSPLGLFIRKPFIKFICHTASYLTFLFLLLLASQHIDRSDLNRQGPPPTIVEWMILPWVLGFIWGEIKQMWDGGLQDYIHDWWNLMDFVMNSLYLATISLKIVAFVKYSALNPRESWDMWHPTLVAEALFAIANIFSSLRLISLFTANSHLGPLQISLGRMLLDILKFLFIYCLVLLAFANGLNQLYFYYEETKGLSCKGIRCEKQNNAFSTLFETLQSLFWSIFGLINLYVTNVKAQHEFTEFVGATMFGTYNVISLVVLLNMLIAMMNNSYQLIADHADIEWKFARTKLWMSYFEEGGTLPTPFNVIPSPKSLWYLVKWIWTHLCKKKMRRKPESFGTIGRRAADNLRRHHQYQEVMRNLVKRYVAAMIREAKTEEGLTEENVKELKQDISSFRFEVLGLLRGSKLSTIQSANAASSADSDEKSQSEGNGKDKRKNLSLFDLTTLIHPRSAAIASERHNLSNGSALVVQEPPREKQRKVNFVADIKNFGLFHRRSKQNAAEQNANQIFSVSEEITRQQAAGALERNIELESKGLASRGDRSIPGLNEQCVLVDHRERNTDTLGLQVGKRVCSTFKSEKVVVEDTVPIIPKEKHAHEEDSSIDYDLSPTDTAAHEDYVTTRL
# [6] = biological target: Short transient receptor potential channel 4 (Mus musculus) (UniProt Q9QUQ5); experiment: blockers of DAMGO-evoked TRPC4 calcium flux – cell-based, second round, Fluo4, HEK293 TRPC4beta/mu-opioid, 1 µM, confirmation (AID 2637;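 active = calcium signal ratio cut to more than 3 SD under the fully stimulated control mean yet still positive, in both repeats and the primary screen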;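 for inhibition: percent of integrated ratio relative to wells lacking test compound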); settings: at 1 µM; hits give high values
# [7] = biological target: Short transient receptor potential channel 4 (Mus musculus) (UniProt Q9QUQ5); experiment: calcium entry via TRPC4 opening agents – cell-based, HEK293 TRPC4/mu-opioid, Fluo-4 calcium, dose response (AID 434937;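 active = primary screen activator hit with a dose response curve and TRPC4 channel activation at any tested dose; inactive = no activation, no dose response, or not a primary hit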)
# [8] = biological target: Short transient receptor potential channel 4 (Mus musculus) (UniProt Q9QUQ5); experiment: block of DAMGO-driven TRPC4 calcium entry – cell-based, HEK293 TRPC4/mu-opioid, Fluo-4 calcium, dose response (AID 434942;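 active = primary screen inhibitor hit that blocks the TRPC4 channel at some tested dose, yielding a dose curve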)
# [9] = biological target: Short transient receptor potential channel 6 (Mus musculus) (UniProt Q61143); experiment: TRPC6 blockade by TRPC4 inhibitor hits – cell-based, HEK293, membrane potential dye, duplicate, selectivity assay for TRPC4 inhibitor project, confirmation (AID 434948;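 active = active in primary screen and both duplicates, each dropping signal beyond three positive-control SD with fluorescence still positive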); settings: HEK293 TRPC6, membrane potential dye fluorescence, at 10 µM, stimulated with maximal-effect acetylcholine; hits give high values
# Sequence of Short transient receptor potential channel 6 (Mus musculus) (Q61143 whole entry, looked up): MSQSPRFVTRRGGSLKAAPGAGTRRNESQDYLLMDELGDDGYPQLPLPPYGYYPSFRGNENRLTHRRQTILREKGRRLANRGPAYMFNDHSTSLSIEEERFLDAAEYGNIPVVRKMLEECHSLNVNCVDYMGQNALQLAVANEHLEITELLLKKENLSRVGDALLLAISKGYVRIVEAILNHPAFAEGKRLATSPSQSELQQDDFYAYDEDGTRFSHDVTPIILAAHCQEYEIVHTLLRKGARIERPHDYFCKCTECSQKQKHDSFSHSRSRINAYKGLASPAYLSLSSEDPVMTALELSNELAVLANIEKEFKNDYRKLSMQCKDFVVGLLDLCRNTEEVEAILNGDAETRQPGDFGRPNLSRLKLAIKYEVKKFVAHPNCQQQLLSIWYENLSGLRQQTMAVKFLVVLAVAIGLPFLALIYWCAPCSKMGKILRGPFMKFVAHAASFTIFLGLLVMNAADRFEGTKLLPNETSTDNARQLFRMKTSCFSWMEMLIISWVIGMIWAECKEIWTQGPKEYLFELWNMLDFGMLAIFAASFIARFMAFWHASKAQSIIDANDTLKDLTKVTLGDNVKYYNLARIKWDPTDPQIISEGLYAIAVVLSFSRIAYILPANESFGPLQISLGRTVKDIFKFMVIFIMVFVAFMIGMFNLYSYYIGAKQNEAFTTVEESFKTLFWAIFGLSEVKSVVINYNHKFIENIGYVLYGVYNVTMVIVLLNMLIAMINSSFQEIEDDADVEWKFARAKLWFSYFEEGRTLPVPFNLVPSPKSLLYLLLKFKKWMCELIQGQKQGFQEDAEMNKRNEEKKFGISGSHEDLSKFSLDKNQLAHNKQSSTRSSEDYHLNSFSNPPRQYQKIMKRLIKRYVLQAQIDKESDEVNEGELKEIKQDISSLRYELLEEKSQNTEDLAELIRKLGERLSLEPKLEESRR
# [10] = biological target: Short transient receptor potential channel 6 (Mus musculus) (UniProt Q61143); experiment: TRPC6 opening by TRPC4 activator hits – cell-based, HEK293, membrane potential dye, duplicate, selectivity assay for TRPC4 activator project, confirmation (AID 434950;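 active = membrane potential signal rise above negative control mean plus 3 SD in both duplicates, also active in the earlier TRPC4 screen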;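 for activation: 0% = buffer only wells and 100% = acetylcholine maximal-effect wells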); settings: HEK293 TRPC6, membrane potential fluorescence, at 10 µM; activation: hits give high values; outcome: activation
# [11] = biological target: Short transient receptor potential channel 6 (Mus musculus) (UniProt Q61143); experiment: positive modulators of mouse TRPC6 channel – HEK293 cells, membrane potential dye, duplicate, selectivity assay for TRPC4 potentiator project, confirmation (AID 434952); settings: HEK293 TRPC6, membrane potential dye fluorescence, at 10 µM, maximal acetylcholine added after compound; hits give high values
# [12] = biological target: Short transient receptor potential channel 4 (Mus musculus) (UniProt Q9QUQ5); experiment: calcium flux activators in TRPC4/5HT1a cells, counter-screen for TRPC4 activator project, cell-based, second counter screen, HEK293 TRPC4/5HT1a, Fluo-4 (AID 434977;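 active = calcium signal rise above buffer-control mean plus 5 SD in both duplicates, and also a hit in the primary screen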;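 for activation: plate controls were assay buffer for no effect and maximal serotonin response for full effect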); settings: Fluo-4 calcium flux, at 10 µM; hits give high values
# [13] = serotonin-gated TRPC4 signal block – cell-based, second counter screen, HEK293 TRPC4/5HT1a, Fluo-4, counter-screen for TRPC4 inhibitor project, confirmation (AID 434978;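 active = primary screen active whose calcium signal fell more than 3 SD beyond the full-serotonin control mean in both duplicate plates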;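 for outcome: serotonin given first at submaximal then at maximal dose after compound preincubation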); settings: Fluo-4 calcium flux, at 10 µM, serotonin added to trigger calcium flux; hits give high values
# [14] = system: TRPC4 (mouse), co-expressed with 5HT1a in HEK293; experiment: enhancement of serotonin-evoked TRPC4 response – cell-based, second counter screen, HEK293 TRPC4/5HT1a, Fluo-4, counter-screen for TRPC4 potentiator project, confirmation (AID 434979;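 active = signal rise over 3 SD above mean of control wells given weak agonist, in both repeats and first screen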); settings: Fluo-4 calcium flux, at 10 µM, serotonin added at its EC20 dose; hits give high values
# [15] = nonspecific calcium rise without TRPC4 – cell-based, HEK293 mu-opioid receptor line, counter-screen for TRPC4 activator project, confirmation (AID 449723;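 active = hit in primary screen, with calcium signal over 5 SD above buffer well mean in both duplicates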;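 note: counter screen cells carry the mu-opioid receptor alone and lack TRPC4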); settings: HEK293 mu-opioid cells, Fluo-4 calcium fluorescence, at 10 µM; hits give high values
# [16] = nonspecific potentiation of DAMGO calcium response – cell-based, HEK293 mu-opioid receptor line, counter-screen for TRPC4 allosteric potentiator project, confirmation (AID 449724;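 active = calcium signal rise more than 3 SD above the low-dose agonist control mean, in both duplicate plates and the primary screen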); settings: HEK293 mu-opioid receptor cells, Fluo-4 calcium flux, at 10 µM, compound added before EC20 DAMGO stimulus; hits give high values
# [17] = biological target: Short transient receptor potential channel 4 (Mus musculus) (UniProt Q9QUQ5); experiment: potentiation of DAMGO-evoked TRPC4 calcium signal – cell-based, HEK293 TRPC4/mu-opioid, Fluo-4 calcium, EC20 DAMGO, dose response (AID 434941;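 active = earlier screen potentiator hit that boosts the TRPC4 ion channel at some dose, with a dose response; inactive = no potentiation, no dose response, or not a prior hit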;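 note: calcium entry triggered by an EC20 dose of DAMGO at the co-expressed mu-opioid receptor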)
# [18] = nonspecific flux increase, KCNQ1-free cells – parental CHO cells, counter-screen for KCNQ1 potentiator project (AID 493006;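 active = duplicate-averaged activation above buffer control mean plus 5 SD of those controls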); settings: parental CHO-K1 cells, FluxOR thallium flux, at 10 µM; hits give high values
# [19] = biological target: Potassium voltage-gated channel subfamily KQT member 1 (Homo sapiens) (UniProt P51787); experiment: enhancement of KCNQ1 channel thallium flux – FluxOR thallium flux, CHO cells, duplicates, confirmation (AID 493007;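 active = potentiation averaged over duplicate wells exceeding buffer-only control mean by more than 3 SD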;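 note: cells depolarized by a potassium plus thallium sulfate stimulus after compound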); settings: KCNQ1 cell line, FluxOR thallium flux fluorescence, at 10 µM; hits give high values, % of reference activator effect, buffer zero
# Sequence of Potassium voltage-gated channel subfamily KQT member 1 (Homo sapiens) (P51787 whole entry, looked up): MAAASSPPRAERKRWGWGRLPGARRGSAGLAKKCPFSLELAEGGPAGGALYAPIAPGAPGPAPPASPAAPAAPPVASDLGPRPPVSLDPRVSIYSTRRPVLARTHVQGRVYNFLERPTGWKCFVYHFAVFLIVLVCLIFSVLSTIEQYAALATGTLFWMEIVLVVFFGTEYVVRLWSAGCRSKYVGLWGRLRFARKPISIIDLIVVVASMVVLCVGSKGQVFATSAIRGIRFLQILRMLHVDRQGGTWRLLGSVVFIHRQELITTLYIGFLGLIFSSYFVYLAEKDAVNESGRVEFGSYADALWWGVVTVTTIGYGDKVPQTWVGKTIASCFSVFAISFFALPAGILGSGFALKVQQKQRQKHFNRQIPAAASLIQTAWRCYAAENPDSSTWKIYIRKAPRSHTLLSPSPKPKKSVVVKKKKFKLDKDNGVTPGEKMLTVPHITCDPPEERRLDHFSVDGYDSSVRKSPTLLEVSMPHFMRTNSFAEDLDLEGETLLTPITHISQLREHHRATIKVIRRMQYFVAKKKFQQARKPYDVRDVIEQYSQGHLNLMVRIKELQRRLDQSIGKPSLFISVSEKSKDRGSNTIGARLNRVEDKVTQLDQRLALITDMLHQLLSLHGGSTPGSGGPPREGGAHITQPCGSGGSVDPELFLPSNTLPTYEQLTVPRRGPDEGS
# [20] = biological target: Potassium voltage-gated channel subfamily KQT member 2 (Rattus norvegicus) (UniProt O88943); experiment: KCNQ2 thallium flux enhancement – KCNQ2-CHO-K1 cells, selectivity assay for KCNQ1 potentiator project (AID 493009;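 active = mean duplicate potentiation above the buffer control mean plus 5 SD of buffer wells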;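 note: assay conditions were tuned for KCNQ1 rather than KCNQ2 modulators; signal is max minus min fluorescence divided by baseline after thallium stimulus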); settings: FluxOR thallium flux fluorescence, at 10 µM; hits give high values, scaled: buffer 0, activator control 100
# Sequence of Potassium voltage-gated channel subfamily KQT member 2 (Rattus norvegicus) (O88943 whole entry, looked up): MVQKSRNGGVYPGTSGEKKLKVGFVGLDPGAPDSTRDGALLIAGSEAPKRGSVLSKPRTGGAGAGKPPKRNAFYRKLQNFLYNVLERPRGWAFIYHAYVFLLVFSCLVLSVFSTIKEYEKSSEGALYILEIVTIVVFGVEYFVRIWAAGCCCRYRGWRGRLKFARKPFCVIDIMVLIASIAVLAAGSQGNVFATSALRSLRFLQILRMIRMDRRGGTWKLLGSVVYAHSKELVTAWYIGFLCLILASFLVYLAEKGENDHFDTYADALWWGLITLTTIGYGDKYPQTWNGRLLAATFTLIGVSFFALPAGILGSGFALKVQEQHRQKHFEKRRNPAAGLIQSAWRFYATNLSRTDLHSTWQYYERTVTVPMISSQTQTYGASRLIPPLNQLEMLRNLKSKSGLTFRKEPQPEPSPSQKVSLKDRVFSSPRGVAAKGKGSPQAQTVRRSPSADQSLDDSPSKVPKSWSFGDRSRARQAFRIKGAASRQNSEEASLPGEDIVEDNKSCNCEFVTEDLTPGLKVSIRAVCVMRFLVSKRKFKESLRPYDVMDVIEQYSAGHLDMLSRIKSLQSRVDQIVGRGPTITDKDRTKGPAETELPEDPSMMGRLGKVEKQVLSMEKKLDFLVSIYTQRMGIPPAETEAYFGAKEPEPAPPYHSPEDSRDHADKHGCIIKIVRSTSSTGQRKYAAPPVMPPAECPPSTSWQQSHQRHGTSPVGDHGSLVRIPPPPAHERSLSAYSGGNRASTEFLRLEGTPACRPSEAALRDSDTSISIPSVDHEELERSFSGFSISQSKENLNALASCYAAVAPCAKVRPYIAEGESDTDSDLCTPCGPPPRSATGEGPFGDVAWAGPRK
structure (smiles),measurement,setting,value
c1ccc(-c2nc(N3CCNCC3)nc3ccccc23)cc1,outcome,[1],inactive
same,outcome,[2],inactive
same,potentiation,[3],19% (active)
same,outcome,[4],inactive
same,outcome,[5],inactive
same,outcome,[6],inactive
same,outcome,[7],inactive
same,outcome,[8],inactive
same,outcome,[9],inactive
same,outcome,[10],inactive
same,outcome,[11],inactive
same,outcome,[12],inactive
same,outcome,[13],inactive
same,outcome,[14],inactive
same,outcome,[15],inactive
same,outcome,[16],inactive
Cc1cc(C)cc(N/C(N)=N/c2nc(C)cc(C)n2)c1,outcome,[1],inactive
same,outcome,[2],inactive
same,outcome,[3],inactive
same,outcome,[4],inactive
same,inhibition,[5],100% (active)
same,outcome,[6],inactive
same,outcome,[7],inactive
same,outcome,[17],inactive
same,outcome,[9],inactive
same,outcome,[10],inactive
same,outcome,[11],inactive
same,outcome,[12],inactive
same,inhibition,[13],30.2% (active)
same,outcome,[14],inactive
same,outcome,[15],inactive
same,outcome,[16],inactive
same,outcome,[18],inactive
same,outcome,[19],inactive
same,outcome,[20],inactive
Cc1cc(N2CCCCC2)nc2ccccc12,outcome,[1],inactive
same,outcome,[2],inactive
same,outcome,[3],inactive
same,outcome,[4],inactive
same,inhibition,[5],83% (active)
same,inhibition,[6],40% (active)
same,outcome,[7],inactive
same,outcome,[17],inactive
same,outcome,[9],inactive
same,outcome,[10],inactive
same,outcome,[11],inactive
same,outcome,[12],inactive
same,inhibition,[13],28.5% (active)
same,outcome,[14],inactive
same,outcome,[15],inactive
same,outcome,[16],inactive
Cc1cccc(/C=N/NC(=O)c2cccc(Cl)c2)n1,outcome,[1],inactive
same,outcome,[2],inactive
same,outcome,[3],inactive
same,potentiation,[4],79% (active)
same,outcome,[5],inactive
same,outcome,[6],inactive
same,outcome,[7],inactive
same,outcome,[8],inactive
same,outcome,[9],inactive
same,outcome,[10],inactive
same,outcome,[11],inactive
same,outcome,[12],inactive
same,outcome,[13],inactive
same,potentiation,[14],83.4% (active)
same,outcome,[15],inactive
same,outcome,[16],inactive
COc1ccc(Cl)cc1C(=O)NCCN(C)C,outcome,[1],inactive
same,outcome,[2],inactive
same,outcome,[3],inactive
same,outcome,[4],inactive
same,outcome,[5],inactive
same,outcome,[6],inactive
same,outcome,[7],inactive
same,outcome,[8],inactive
same,outcome,[9],inactive
same,outcome,[10],inactive
same,outcome,[11],inactive
same,outcome,[12],inactive
same,outcome,[13],inactive
same,potentiation,[14],13.6% (active)
same,outcome,[15],inactive
same,outcome,[16],inactive
COC(=O)[C@@]12CCCCN1[C@H](c1ccc(-c3cccc(Cl)c3)c(OC)c1)[C@H]1C(=O)N(C)C(=O)[C@H]12,outcome,[1],inactive
same,outcome,[2],inactive
same,outcome,[3],inactive
same,potentiation,[4],27% (active)
same,outcome,[5],inactive
same,outcome,[6],inactive
same,outcome,[7],inactive
same,outcome,[8],inactive
same,outcome,[9],inactive
same,outcome,[10],inactive
same,outcome,[11],inactive
same,outcome,[12],inactive
same,outcome,[13],inactive
same,potentiation,[14],52.4% (active)
same,outcome,[15],inactive
same,outcome,[16],inactive
Cc1ccc(C(C)C)cc1OCCCCN1CCCC1,outcome,[1],inactive
same,outcome,[2],inactive
same,potentiation,[3],15% (active)
same,potentiation,[4],12% (active)
same,outcome,[5],inactive
same,outcome,[6],inactive
same,outcome,[7],inactive
same,outcome,[8],inactive
same,outcome,[9],inactive
same,outcome,[10],inactive
same,outcome,[11],inactive
same,outcome,[12],inactive
same,outcome,[13],inactive
same,potentiation,[14],6.54% (active)
same,outcome,[15],inactive
same,outcome,[16],inactive
CN(C)CCCN(C(=O)c1ccc(S(=O)(=O)N2CCc3ccccc3C2)cc1)c1nc2ccc(F)cc2s1,outcome,[1],inactive
same,outcome,[2],inactive
same,outcome,[3],inactive
same,outcome,[4],inactive
same,outcome,[5],inactive
same,outcome,[6],inactive
same,outcome,[17],inactive
same,outcome,[8],inactive
same,outcome,[9],inactive
same,outcome,[10],inactive
same,outcome,[11],inactive
same,outcome,[12],inactive
same,outcome,[13],inactive
same,outcome,[14],inactive
same,outcome,[15],inactive
same,outcome,[16],inactive
COc1ccc(N/C(C)=C2/C(=O)C(=O)N(CCO)C2c2ccc([N+](=O)[O-])cc2)cc1 (configuration not stated),outcome,[1],inactive
same,outcome,[2],inactive
same,potentiation,[3],189% (active)
same,potentiation,[4],150% (active)
same,outcome,[5],inactive
same,outcome,[6],inactive
same,outcome,[7],inactive
same,outcome,[8],inactive
same,outcome,[9],inactive
same,outcome,[10],inactive
same,outcome,[11],inactive
same,outcome,[12],inactive
same,outcome,[13],inactive
same,potentiation,[14],129% (active)
same,outcome,[15],inactive
same,outcome,[16],inactive
Cc1cc(OCC(=O)NC2CCCCC2)ccc1Cl,outcome,[1],inactive
same,outcome,[2],inactive
same,outcome,[3],inactive
same,outcome,[4],inactive
same,outcome,[5],inactive
same,outcome,[6],inactive
same,outcome,[7],inactive
same,outcome,[8],inactive
same,outcome,[9],inactive
same,outcome,[10],inactive
same,outcome,[11],inactive
same,outcome,[12],inactive
same,outcome,[13],inactive
same,potentiation,[14],97.2% (active)
same,outcome,[15],inactive
same,outcome,[16],inactive
O=C(Nc1ccccc1)C1=C[C@H](C2CCCCC2)C[C@H](OCc2ccc(CO)cc2)O1,outcome,[1],inactive
same,outcome,[2],inactive
same,outcome,[3],inactive
same,potentiation,[4],85% (active)
same,outcome,[5],inactive
same,outcome,[6],inactive
same,outcome,[7],inactive
same,outcome,[8],inactive
same,outcome,[9],inactive
same,outcome,[10],inactive
same,outcome,[11],inactive
same,outcome,[12],inactive
same,outcome,[13],inactive
same,potentiation,[14],124% (active)
same,outcome,[15],inactive
same,outcome,[16],inactive
CNc1nc(N2CCc3ccccc32)ncc1F,outcome,[1],inactive
same,outcome,[2],inactive
same,potentiation,[3],27% (active)
same,potentiation,[4],75% (active)
same,outcome,[5],inactive
same,outcome,[6],inactive
same,outcome,[7],inactive
same,outcome,[8],inactive
same,outcome,[9],inactive
same,outcome,[10],inactive
same,outcome,[11],inactive
same,outcome,[12],inactive
same,outcome,[13],inactive
same,potentiation,[14],103% (active)
same,outcome,[15],inactive
same,outcome,[16],inactive
CN(C)CCOc1cc(Cl)cc(Cl)c1,outcome,[1],inactive
same,outcome,[2],inactive
same,outcome,[3],inactive
same,outcome,[4],inactive
same,outcome,[5],inactive
same,outcome,[6],inactive
same,outcome,[7],inactive
same,outcome,[8],inactive
same,outcome,[9],inactive
same,outcome,[10],inactive
same,outcome,[11],inactive
same,outcome,[12],inactive
same,outcome,[13],inactive
same,potentiation,[14],10.7% (active)
same,outcome,[15],inactive
same,outcome,[16],inactive
COC(=O)c1ccc(C(=S)NCC2(N(C)C)CCCCC2)cc1,activation,[1],181% (active)
same,outcome,[2],inactive
same,outcome,[3],inactive
same,outcome,[4],inactive
same,outcome,[5],inactive
same,outcome,[6],inactive
same,outcome,[17],inactive
same,outcome,[8],inactive
same,outcome,[9],inactive
same,activation,[10],41% (active)
same,outcome,[11],inactive
same,activation,[12],22.2% (active)
same,outcome,[13],inactive
same,outcome,[14],inactive
same,activation,[15],14.7% (active)
same,outcome,[16],inactive
